# Reference: ChEMBL document CHEMBL4513216, “Probing the Open Global Health Chemical Diversity Library for Multistage-Active Starting Points for Next-Generation Antimalarials” (ACS Infect Dis, 2020)
# In all, about 65,000 compounds went through this assay and about 2,100 (3.2%) showed an effect of 50% or more. The median lay at about -52%. This is one part of a sample in which strong results are shown more often than they occur.
# Tested on: Plasmodium falciparum
# Assay: Screen against P. falciparum Asexual Blood Stage (ABS), at 5uM
# Type: functional, Dd2
# Conditions: tested at 5 uM
row,Structure (SMILES),INHIBITION
1,O=C(O)c1cccc2c(Br)cccc12,-180%
2,N#Cc1cccnc1OC1CCN(S(=O)(=O)c2ccc(Br)cc2)CC1,-92.6%
3,CC(=O)N(Cc1ncc(C(C)C)o1)C1CCN(CC2CCC2)C1 (configuration not stated),-113%
4,Cc1cnccc1NCCNC1CCSCC1,-40.9%
5,COc1cccc(CC(=O)N2CCC3(CC2)OCCCC3O)c1OC (configuration not stated),-112%
6,Cc1cc(C(=O)N2CCCC(O)(CN3CCCC3)C2)ccc1Cl (configuration not stated),-21.4%
7,CC(C1CCN(Cc2ccc(N(C)C)nc2)CC1)N1CCOCC1 (configuration not stated),-5.43%
8,COc1cc(N2CCC3(CCN(Cc4csc(C)n4)C3=O)C2)ncn1 (configuration not stated),-8.45%
9,Cc1nn(C)cc1CN1CCN(CC2(c3ccccc3)CC2)CC1,67.2%
10,Cc1cc2nc(C(C)C)cc(NC(C)c3nncn3C3CCCC3)n2n1 (configuration not stated),-49.8%
11,CCc1ncc(CN2C[C@@H]3C[C@@H](O)CN3C[C@@H]2Cc2ccccc2)cn1,-55%
12,Cn1cc(CN2CCCC23CCN(S(C)(=O)=O)CC3)cn1,-54.3%
13,Cc1ccc2c(c1)CN(C(=O)c1cnc(C)cn1)C(CN(C)C)CO2 (configuration not stated),-86.1%
14,Cc1ccc2c(ccn2CC(=O)NC[C@@H]2CCCN3CCCC[C@H]23)c1,49%
15,CSCC[C@H](N)c1nnc(SCC(=O)Nc2ccc(Br)cc2)o1,-102%
16,CO[C@@H]1c2ccccc2C2(CCN(C(=O)CNC(=O)C(C)C)CC2)[C@H]1O,-62.3%
17,Cc1cnc(NC(=O)c2csc(NC3CCCC3)n2)s1,-86.7%
18,CC(NCCCN1CCCC1=O)c1ccc(F)cc1N(C)C (configuration not stated),-24.45%
19,CCc1c(C)nc2cc(C3CCN(Cc4ccccc4F)C3)nn2c1O (configuration not stated),51.6%
20,c1ccc(OCC2CC3(CCN(CC4CCOCC4)CC3)CO2)nc1 (configuration not stated),-83.4%
21,COc1nccc(N2CC[C@@H](N3CCN(C)CC3)[C@H](O)C2)c1C#N,-50.4%
22,CCOC(=O)N1CC(=O)N(Cc2ccc(OC)cc2)CC(O)C1 (configuration not stated),-109%
23,COc1ccc(-c2cc(N)ccn2)c(OC)c1OC,-9.16%
24,COC(=O)NCCC(=O)NC(c1ccc(Cl)cc1)C(F)(F)F (configuration not stated),63.6%

row,Structure (SMILES),INHIBITION
1,COCCN1CCCC1c1cccc2c1OCCO2 (configuration not stated),-0.537%
2,CC1CN(Cc2ccccc2)CCCN1CCCS(C)(=O)=O (configuration not stated),53.2%
3,CC(=O)N1CCCC(c2ccc(Br)cn2)C1 (configuration not stated),-147%
4,Cc1nn(CCO)c(C)c1CNC1CCCCc2ccccc21 (configuration not stated),-4.05%
5,CCOCCCNC(=O)c1cc(C)nc(N2CCCCC2)n1,-133%
6,CCC(NC(=O)CN(C)Cc1ccc(C)o1)c1ccc(C)cc1 (configuration not stated),50.9%
7,COc1ccc(-c2csc3c2c(N)nc(=O)n3CC(N)=O)cc1,-61.4%
8,CC1CN(Cc2cccnc2)CCN1c1ccc2nncn2n1 (configuration not stated),10.1%
9,O=C(CCc1nc(-c2ccsc2)no1)NCC1CCN(C2CC2)C1 (configuration not stated),2.06%
10,O=C(C1CCCC1)N1CCCC(c2cccc(-n3ccnc3)n2)C1 (configuration not stated),-46.4%
11,COCc1nc(N(C)C)ncc1C(=O)OC,-29.3%
12,Cc1nc(C)n(CC2CCCCN2CC(=O)Nc2c(C)n[nH]c2C)n1 (configuration not stated),54.2%
13,O=C(C1CC1)N1CC[C@H](c2nc3ccccc3o2)C1,50.1%
14,COc1ccc(S(=O)(=O)N2C[C@H](OC)[C@]3(CCCO3)C2)cc1,-98.4%
15,C=Cn1ncc(CN2C[C@@H]3CCCN3C[C@@H]2Cc2ccccc2)c1C,25.8%
16,Cn1cc([C@@H]2CN(S(=O)(=O)c3cccnc3)C[C@H]2N)c2ccncc21,-21.6%
17,c1ccc(CN2CCc3c(COCC4CC4)cncc3C2)nc1,59.3%
18,O=c1[nH]c(NC2CCCC2)nc2nccc(-c3ccsc3)c12,68.5%
19,O=C(NCCn1ccnc1)c1ccn(-c2cccc(F)c2)n1,-1.32%
20,CCc1nc(C)c(C(=O)NCCn2nc3ccccn3c2=O)s1,-71.9%
21,CNS(=O)(=O)CCCN1CCCN(Cc2ccccc2)CC1C (configuration not stated),59.7%
22,CSCCCN1C[C@H](NC(=O)c2ccc(CO)cc2)[C@@H](C2CC2)C1,17.3%
23,Cc1nn(C)c2nc(N(CCN(C)C)C3CCCC3)sc12,-9.31%
24,CS(=O)(=O)C1CCN(S(=O)(=O)Cc2cccc(F)c2)CC1,-89.8%

row,Structure (SMILES),INHIBITION
1,COc1cccc(F)c1CN1CCC(c2nc(C)cc(C)n2)C1 (configuration not stated),23.3%
2,O=S(=O)(c1ccc(-c2cnco2)cc1)N1CCCC2(CCNCC2)CC1,8.22%
3,CC1(C)CNC(=O)CN(C(=O)COc2ccccc2)C1,-24.2%
4,O=C(Cc1cccs1)Nc1cnn(C2CCOCC2)c1,-142%
5,CN(C)C1(CNC(=O)CC=Cc2ccc(F)cc2)CCOCC1,57.5%
6,Cc1ccc(C(CNCc2cccnc2)N2CCOCC2)s1 (configuration not stated),-0.0343%
7,CC(O)CN1CCC(CNCc2cccc(C(=O)N(C)C)c2)CC1 (configuration not stated),-81.9%
8,CCC(CN1CCCCC1)NC(=O)C1(c2ccc(F)cc2)CC1 (configuration not stated),70%
9,CCOC(=O)N1CCCC2(CCN(Cc3ccccc3C#N)C2)C1 (configuration not stated),-71.9%
10,Fc1ccc(CN2CCCC3(CCN(Cc4ncc[nH]4)C3)C2)cc1F (configuration not stated),60.9%
11,Cc1nn(C)c2nc(N3CCNC(=O)C3Cc3ccccc3)sc12 (configuration not stated),-81.9%
12,CCNC(=O)[C@@H]1C[C@H](N)CN1Cc1ccc(-c2ccccc2C#N)o1,-5.25%
13,COCC(=O)N1CCC(C(=O)c2cc(C)cnc2N)CC1,-65.6%
14,Cc1nnc2ccc(N3CCC4(CCOC4)C3)nn12 (configuration not stated),-37.2%
15,CCn1cc2c(n1)CN(Cc1ccc(C)o1)CC2COCC1CC1 (configuration not stated),-68.6%
16,Cc1c(C)n(Cc2ccncc2)c2nc3c(c(N)c12)CCCCCC3,28.3%
17,COc1cccc(CNC2CCc3ccc(C)cc32)n1 (configuration not stated),60.8%
18,COc1ccccc1-c1nccnc1C1CCN(C(C)=O)CC1,-20.5%
19,NCCc1nc(N[C@@H](CO)c2ccccc2)c2ccccc2n1,-39.4%
20,CNC(=O)CN1CCCC12CCN(C(=O)c1ccc(F)cc1)CC2,-39%
21,Cn1cc(C[C@H]2[C@H](N3CCOCC3)CCN2c2ncc(F)cn2)cn1,-63.8%
22,Cn1cc(C(=O)NCCc2ccc(OC3CCCC3)cc2)ccc1=O,-53.4%
23,O=C(Cc1ccc2c(c1)CCCC2)N[C@@H]1CC[C@@H](n2ccnc2)[C@@H]1O,-119%
24,CN(C)c1ncc2c(n1)C1(CCN(Cc3ccccc3F)C1)COC2 (configuration not stated),4.25%
